APOBEC3G inh: APOBEC3G DNA deaminase inhibitors, primary screen, biochemical, fluorescence, single-stranded DNA substrate, uHTS | hit rate 0.28% among 330,000 | AID 493012, 2011 | recombinant A3G, ssDNA deamination FAM/TAMRA fluorescence | inhibition, % at 20 µM | DNA dC->dU-editing enzyme APOBEC-3G (Homo sapiens), Q9HC16;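 active = inhibition of at least 40% at 20 µM, with no more than 30% in the related APOBEC3A deaminase screen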;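 note: plate controls were DMSO wells with A3G for no effect and wells lacking A3G enzyme for full effect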
NPR2 activator: human GC-B receptor activators, primary screen, HEK293 GC-B cells, cGMP TR-FRET, EC30 CNP; Atrial natriuretic peptide receptor 2 (Homo sapiens), P20594; 0% at EC30 CNP, 100% saturating CNP; activation, % at 10 µM; hit rate 0.11% among 370,000;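 active = activation at 10 µM reaching about 35% in either raw or pattern-adjusted values, limit read from the data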
PfG6PD inh: PfG6PD enzyme inhibitors, primary screen, biochemical, fluorescence intensity, uHTS | glucose-6-phosphate dehydrogenase-6-phosphogluconolactonase (Plasmodium falciparum 3D7) | PfGluPho enzyme, NADPH resazurin-diaphorase fluorescence | inhibition, % at 20 µM | hit rate 0.78% among 350,000 | AID 504690, 2011;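 active = inhibition reaching at least a set limit at 20 µM in the primary screen, cut at about 59% in these data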;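 note: 0% = DMSO wells with substrate and 100% = DMSO wells lacking glucose-6-phosphate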
APOBEC3A inh: APOBEC3A ssDNA deaminase inhibitors, primary screen, selectivity assay for APOBEC3G inhibitor project, biochemical, FAM/TAMRA oligo cleavage fluorescence; AID 493011, 2011; DNA dC->dU-editing enzyme APOBEC-3A (Homo sapiens), P31941; recombinant A3A, FAM/TAMRA ssDNA deamination fluorescence; hit rate 0.41% among 330,000; inhibition, % at 20 µM;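 active = at least 40% inhibition at 20 µM here, with at most 30% in a related deaminase screen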;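 note: plate controls were A3A with DMSO for no effect and wells lacking A3A enzyme for full effect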
Neddylation inh: inhibitors of cullin neddylation, primary screen, biochemical, TR-FRET, uHTS, NAE and Ubc12 | hit rate 0.58% among 360,000 | inhibition, % at 25 µM; in the data active = inhibition above about 36%
Target sequence (P61081 whole entry, looked up): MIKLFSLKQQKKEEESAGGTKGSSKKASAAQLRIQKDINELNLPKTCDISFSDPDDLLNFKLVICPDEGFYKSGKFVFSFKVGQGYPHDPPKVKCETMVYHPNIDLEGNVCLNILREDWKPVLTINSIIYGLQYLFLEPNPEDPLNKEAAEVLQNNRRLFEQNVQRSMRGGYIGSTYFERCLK
Target sequence (Q13564 whole entry, looked up): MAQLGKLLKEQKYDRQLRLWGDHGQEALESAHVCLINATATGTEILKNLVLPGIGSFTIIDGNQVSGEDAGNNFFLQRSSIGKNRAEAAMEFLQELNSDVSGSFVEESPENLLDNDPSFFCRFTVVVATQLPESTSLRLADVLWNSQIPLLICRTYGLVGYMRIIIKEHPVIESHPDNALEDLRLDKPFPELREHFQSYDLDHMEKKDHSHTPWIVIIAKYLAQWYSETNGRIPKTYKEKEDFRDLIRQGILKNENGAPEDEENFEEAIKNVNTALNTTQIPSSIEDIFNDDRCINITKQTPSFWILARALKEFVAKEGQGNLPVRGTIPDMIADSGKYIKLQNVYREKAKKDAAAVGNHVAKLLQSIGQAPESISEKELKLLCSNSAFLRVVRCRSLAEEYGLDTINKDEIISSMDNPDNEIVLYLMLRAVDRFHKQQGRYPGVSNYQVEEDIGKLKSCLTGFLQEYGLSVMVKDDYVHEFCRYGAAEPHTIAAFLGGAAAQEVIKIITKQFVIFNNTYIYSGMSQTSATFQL
GC-A act: GC-A stimulated cGMP production enhancers – HEK293 GC-A cells, cGMP TR-FRET, EC30 ANP, primary screen; hit rate 0.14% among 370,000; 0% at EC30 ANP, 100% saturating ANP; Atrial natriuretic peptide receptor 1 (Homo sapiens), P16066; activation, % at 10 µM; in the data active = activation above about 40%
Neddyl conf: blockade of NEDD8 conjugation to cullin – biochemical, TR-FRET, single concentration, confirmation; shares compounds with Neddylation inh; TR-FRET cullin neddylation biochemical assay; calls only at 25 µM; hit rate 13% among 1,800; AID 652217, 2013; in the data active = inhibition above about 40%;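 note: neddylation substrate is the cullin 1 ring ligase complex with SKP2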
* marks the source's active call; other numbers are inactive results. Sampled rows, rich in hits. Any-hit rate of the full collection: about 2%.

How did COC(=O)CCC(=O)OC1(C)C(=O)C=C2C=C(C3CC3)N(c3cccc(C#N)c3)C=C2C1=O (stereo unspecified) do in these assays?
APOBEC3G inh: 6; NPR2 activator: 1; PfG6PD inh: 26; APOBEC3A inh: -1; Neddylation inh: 44*; GC-A act: -3; Neddyl conf: inactive

Results for CC(=O)C1(C(=O)NC2CCCC2)CC(c2ccccc2C(F)(F)F)=NO1 (stereo unspecified) ?
NPR2 activator: -1; GC-A act: -2

What do the screens show for `CCOC(=O)N1CCN(C(=O)C[C@@H]2C(=O)N3CCCC4=C3[C@@]2(C(=O)OCC)CCC4)CC1`?
NPR2 activator: 0; GC-A act: -3

What do the screens show for `Cc1cccc(/C=N/n2c(-c3ccco3)n[nH]c2=S)c1`?
APOBEC3G inh: 35; NPR2 activator: -4; PfG6PD inh: 15; APOBEC3A inh: -5; Neddylation inh: 6; GC-A act: 4

How did Nc1nc2ccccc2nc1N do in these assays?
APOBEC3G inh: -5; NPR2 activator: 2; PfG6PD inh: -8; APOBEC3A inh: -2; Neddylation inh: 43*; GC-A act: 2; Neddyl conf: active

How did c1ccc(-c2cccc(CNc3nc(-c4ccccn4)nnc3-c3ccccc3)c2)cc1 do in these assays?
NPR2 activator: 1; GC-A act: -2

Results for CCCC[C@@H]1C(=O)N2N=Cc3cscc3[C@H]2N2N=Cc3cscc3[C@@H]12 ?
NPR2 activator: -15; GC-A act: -11

Results for C#CCCCN([C@H](C(=O)OC)C(C)C)S(=O)(=O)c1ccccc1Br ?
NPR2 activator: -7; GC-A act: -8

Results for Cc1nc2scc(C)n2c(=O)c1S(=O)(=O)NCc1ccccc1Cl ?
APOBEC3G inh: -1; NPR2 activator: 0; PfG6PD inh: 4; APOBEC3A inh: -4; Neddylation inh: 41*; GC-A act: 5; Neddyl conf: inactive

How did N#CC1=C2SCN(Cc3ccco3)CN2C(=O)CC1c1ccc(Cl)cc1 (stereo unspecified) do in these assays?
APOBEC3G inh: -3; NPR2 activator: 2; PfG6PD inh: 54; APOBEC3A inh: 2; Neddylation inh: -19; GC-A act: 1

What do the screens show for `O=[n+]1cc(-c2cc3ccccc3o2)n([O-])c2c1CCCC2`?
APOBEC3G inh: -2; NPR2 activator: -1; PfG6PD inh: -3; APOBEC3A inh: -2; Neddylation inh: 44*; GC-A act: 0; Neddyl conf: inactive

How did O=c1c(-c2ccccc2)nc2ccccc2n1C(c1ccccn1)c1nc2ccccc2[nH]1 (stereo unspecified) do in these assays?
NPR2 activator: -3; Neddylation inh: 41*; GC-A act: -4; Neddyl conf: inactive

Results for COC(=O)CCCCCCCCC(O)CN(C)C (stereo unspecified) ?
APOBEC3G inh: 0; NPR2 activator: -7; PfG6PD inh: -1; APOBEC3A inh: 1; Neddylation inh: 1; GC-A act: 0

How did CC(=O)Nc1ccc2nc(-c3ccccc3)cn2c1 do in these assays?
APOBEC3G inh: 6; NPR2 activator: -2; PfG6PD inh: 0; APOBEC3A inh: 4; Neddylation inh: 44*; GC-A act: -4; Neddyl conf: inactive

Results for CCN1CCN(c2ccc(S(=O)(=O)N3CCOCC3)cc2NC(=O)CC(C)C)CC1 ?
APOBEC3G inh: 2; NPR2 activator: 2; PfG6PD inh: 16; APOBEC3A inh: 3; Neddylation inh: -1; GC-A act: -6

Results for COc1ccc(/C=C/S(=O)(=O)NC2CCCC2)c(CNC(=O)OC(C)(C)C)c1 ?
NPR2 activator: -6; GC-A act: 0

How did Brc1ccc(-c2nn3c(-c4ccco4)nnc3s2)o1 do in these assays?
APOBEC3G inh: 1; NPR2 activator: -7; PfG6PD inh: 30; APOBEC3A inh: 8; Neddylation inh: -162; GC-A act: 1

Results for CCOC(=O)C1CCCN(c2cc(C)nc3cc(-c4ccc(F)cc4)nn23)C1 (stereo unspecified) ?
APOBEC3G inh: -4; NPR2 activator: -4; PfG6PD inh: 16; APOBEC3A inh: 2; Neddylation inh: 57*; GC-A act: -2; Neddyl conf: inactive

What do the screens show for `COC(=O)C1CN(Cc2cn(Cc3ccc(OC)cc3)nn2)CCS(=O)(=O)N1Cc1ccc(OC)cc1` (stereo unspecified)?
NPR2 activator: -2; GC-A act: 0

What do the screens show for `COc1cccc(NC(=O)Nc2c(-c3ccc(C(F)(F)F)cc3)nc3ncccn23)c1`?
NPR2 activator: 4; GC-A act: -4

Results for CCSC1=C(C#N)C(c2ccc3c(c2)OCO3)C2=C(CCCC2=O)N1 (stereo unspecified) ?
APOBEC3G inh: -8; NPR2 activator: 7; PfG6PD inh: 0; APOBEC3A inh: -1; Neddylation inh: 4; GC-A act: 4

How did COc1ccc(CC(=O)N(Cc2ccccc2)c2ccccc2C(=O)Nc2cc(OC)ccc2OC)cc1 do in these assays?
NPR2 activator: -12; GC-A act: -16

Results for COc1ccc(NC(=O)c2ccc(-c3ccc([N+](=O)[O-])cc3)o2)cc1OC ?
APOBEC3G inh: -6; NPR2 activator: 4; PfG6PD inh: 29; APOBEC3A inh: -4; Neddylation inh: -37; GC-A act: 7

Results for Cc1ccc(-c2c(C(=O)NC3CCCC3)oc(=O)c3ccccc23)cc1 ?
NPR2 activator: -8; GC-A act: -16

How did CSc1nc(N)c2c3c(sc2n1)CN(C)CC3 do in these assays?
APOBEC3G inh: -3; NPR2 activator: -4; PfG6PD inh: 13; APOBEC3A inh: 1; Neddylation inh: 41*; GC-A act: 12; Neddyl conf: inactive

Results for Oc1ccc2c(c1)oc1cc(O)ccc12 ?
APOBEC3G inh: -1; NPR2 activator: -1; PfG6PD inh: 1; APOBEC3A inh: 2; Neddylation inh: 41*; GC-A act: 7; Neddyl conf: inactive

Bioassay records (PubChem)
